Experimental data published in PubChem BioAssay AID651937 (The Scripps Research Institute Molecular Screening Center, 2012).
This is one part of the list. A number with no mark means an inactive call. Activity calls are given as the source filed them. Rule as the data show it: active = IC50 below about 9 µM; inactive = the rest.

Experiment: binders of control antibody PGV04, dose response, counter-screen for PG9 antibody binder project, biochemical, TR-FRET, distinct HIV envelope site (AID 651937)
Details: TR-FRET binding to control antibody PGV04
Compound `O=C(Nc1nnc(-c2ccccc2F)s1)c1ccccc1F` has an IC50 of 14.3 µM.
With `O=C(Oc1ccccc1)Oc1ccc2c(c1)oc(=O)c1ccccc12` the IC50 was 2.5 µM (active).
In the case of `COC(=O)C1=C(C)N(Cc2ccccc2C(F)(F)F)C(=NCc2ccc(OC)cc2)NC1c1cccc(C(F)(F)F)c1` (configuration not stated), the IC50 is reported as > 67 µM.
Work on `CC1(C)Cc2ccccc2-c2[nH]c(=S)[nH]c(=O)c21` yielded an IC50 of 38.1 µM.
`COc1ccc(-c2c(C)nn3c(N4CCC(C(=O)N5CCCCC5)CC4)cc(C)nc23)cc1OC` showed an IC50 of 56.5 µM.
For `S=c1[nH]c2ccccc2c2ccccc12`, the IC50 was 36.4 µM.
For `Cc1cccc(Nc2nc3c(S(=O)(=O)c4ccccc4)nnn3c3ccccc23)c1C`, the IC50 was 2.86 µM (active).
